In PubChem BioAssay (NCATS):
Values without a mark were called inactive. The rule behind the calls is not given here.

Test system: HIV-1 nucleocapsid protein NCp7 (binding to TG oligonucleotide)
Test: HIV Nucleocapsid (AID 346);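 note: potency is for inhibitors that block NC binding and lower polarization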
Settings: HIV-1 NC / fluorescein-TGTGTGTG probe, fluorescence polarization
Summary of the method: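 10 nM TG4xF probe with 100 nM nucleocapsid protein in high-salt Hepes pH 7.5 (250mM NaCl) containing 1uM ZnCl2 and reducing agents. Compound inhibition of binding was read as fluorescein polarization after 1 hr at room temperature.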
Potency is the fitted concentration of half-maximal effect.

SMILES | Potency [µM]
Cn1cccc1C(=O)N1CCC2(CCN(Cc3ccc(C#N)cc3)CC2)CC1 | > 20
CN(C)c1ccc(-c2ccc3ncnc(N4CCNCC4)c3c2)cc1 | > 20
N#CCCn1c(=O)c(-c2ccc(Cl)cc2)nc2cnc(N3CCOCC3)nc21 | > 20
COc1ccc(CNc2ncncc2-c2ccoc2)c(OC)c1 | > 20
Cc1cnc(CNc2cc(-c3ccoc3)ncn2)cn1 | > 20
COc1ccccc1CN1CCC2(CC1)CCN(C(=O)c1cccc(F)c1)CC2 | > 20
CS(=O)(=O)N1CCC[C@@]2(CCN(Cc3ccc(C#N)cc3)C2)C1 | > 20
CS(=O)(=O)Nc1cccc(-c2ccc3ncnc(Nc4ccccc4)c3c2)c1 | > 20
COc1cccc(Cn2c(=O)c(CCc3ccccc3)nc3cnc(N4CCNCC4)nc32)c1 | > 20
COc1cccc(Nc2ncc3ncc(=O)n(CCc4ccccc4)c3n2)c1 | > 4
CN(C)c1ncc2ncc(=O)n(C3CC3)c2n1 | > 20
CN1CCN(c2ncnc3ccc(-c4ccccc4C#N)cc23)CC1 | > 20
c1ccc2c(NCCN3CCOCC3)nc(-c3ccc4c(c3)OCO4)nc2c1 | > 20
Cc1cnc(CNc2ncncc2-c2ccc(N(C)C)cc2)cn1 | > 20
CNc1nc(-c2cccnc2)nc2ccccc12 | > 20
O=c1c(-c2cc(F)cc(F)c2)nc2cncnc2n1C1CC1 | > 20
Cc1ccccc1-c1cncnc1NCc1cccnc1 | > 20
O=c1c(-c2cccs2)nc2cnc(N3CCNCC3)nc2n1Cc1cccs1 | > 20
Cc1ccccc1-c1nccc(NCc2cccs2)n1 | > 20
COc1ccc(NC(=O)N2CC3(CCN(C(=O)c4cccn4C)CC3)C2)cc1 | > 20

SMILES | Potency [µM]
O=C(Nc1ccccc1)N1CCC2(CC1)CCN(C(=O)c1csnn1)CC2 | > 20
COC(=O)N1CCC2(CCN(Cc3ccccc3)CC2)CC1 | > 20
O=c1c(-c2cccs2)nc2cnc(N3CCOCC3)nc2n1Cc1cccs1 | > 4
CN1CCN(c2ccnc(-c3ccc(N(C)C)cc3)n2)CC1 | > 20
CN(Cc1ccco1)c1ncnc2ccc(-c3ccoc3)cc12 | > 20
O=c1c(-c2cc(F)cc(F)c2)nc2cnc(N3CCOCC3)nc2n1Cc1ccc(F)cc1 | > 20
CN(C)Cc1ccccc1-c1nccc(NC2CC2)n1 | > 20
Cn1cccc1C(=O)N1CCC[C@@]2(CCN(c3ccccn3)C2)C1 | > 20
Cc1cnc(CNc2ncncc2-c2c(C)noc2C)cn1 | > 20
CN(C)C(=O)c1ccc(-c2cncnc2NCc2ccccc2)cc1 | > 20
COc1ccc(CNc2nc(-c3cccc(NS(C)(=O)=O)c3)nc3ccccc23)c(OC)c1 | > 20
Cn1cccc1C(=O)N1CCC2(CCCN(C(c3ccccc3)c3ccccc3)C2)CC1 | > 20
Cc1noc(C)c1C(=O)N1CCC[C@@]2(CCN(Cc3nccs3)C2)C1 | > 20
O=C(Nc1cccc(F)c1)N1CCC2(CC1)CCN(C(=O)c1ccco1)CC2 | > 20
N#Cc1cccc(-c2nc3cnc(Oc4cccc(Cl)c4)nc3n(C3CC3)c2=O)c1 | > 20
COC(=O)N1CCC[C@@]2(CCN(c3ccccn3)C2)C1 | > 20
N#Cc1cccc(NC(=O)N2CCC3(CC2)CCN(C(=O)c2csnn2)CC3)c1 | > 20
Cc1noc(C)c1C(=O)N1CCC2(CCN(Cc3cc(C(F)(F)F)cc(C(F)(F)F)c3)CC2)CC1 | > 4
O=C(c1cc(C(F)(F)F)cc(C(F)(F)F)c1)N1CCC2(CCCN(c3ccccn3)C2)CC1 | > 20
O=C(Oc1ccccc1)N1CCC2(CCCN(c3cccc(-c4ccccc4)c3)C2)CC1 | > 20

SMILES | Potency [µM]
O=C(c1cccc(F)c1)N1CCC2(CCCN(c3ccncc3)C2)CC1 | > 20
COc1ncc2nc(-c3cccs3)c(=O)n(C)c2n1 | > 20
COc1ccc(-c2nc3cnc(N(C)C)nc3n(C3CC3)c2=O)cc1 | > 20
CN(Cc1ccco1)c1ccnc(-c2cccc(C#N)c2)n1 | > 20
Cc1cnc(CNc2nc(-c3ccccc3C(F)(F)F)nc3ccccc23)cn1 | > 20
CN(Cc1ccco1)c1ncnc2ccc(-c3ccccc3Cl)cc12 | > 20
CN1CCN(c2ncc3nc(-c4ccc(Cl)cc4)c(=O)n(C4CC4)c3n2)CC1 | > 20
COCCn1c(=O)c(-c2ccc(Cl)cc2)nc2cnc(Oc3ccccc3)nc21 | > 20
COc1ccc(Oc2ncc3nc(-c4cccc(C#N)c4)c(=O)n(Cc4cccc(OC)c4)c3n2)cc1 | > 20
CN(C)C(=O)c1ccc(-c2nccc(NCc3cccnc3)n2)cc1 | > 20
O=C(Nc1cccc(F)c1)N1CC[C@@]2(CCCN(C(=O)c3ccco3)C2)C1 | > 20
N#Cc1ccc(CN2CC3(CCN(C(=O)c4cccc(F)c4)CC3)C2)cc1 | > 20
COc1ccccc1CNc1nc(-c2cccc(C#N)c2)nc2ccccc12 | > 20
COCCn1c(=O)cnc2cnc(N3CCOCC3)nc21 | > 20
COc1cccc(-c2nccc(N(C)Cc3ccco3)n2)c1 | > 20
Cc1noc(C)c1C(=O)N1CCC2(CCCN(C(=O)Nc3ccccc3)C2)CC1 | > 20
CN1CCN(c2ncncc2-c2ccccc2C(F)(F)F)CC1 | > 20
Cn1cccc1C(=O)N1CCC2(CCCN(c3ccc(-c4ccccc4)cc3)C2)CC1 | > 20
CN(C)Cc1ccccc1-c1ccc2ncnc(NC3CCNCC3)c2c1 | > 20
CC(=O)N1CCC[C@@]2(CCN(c3ccccc3)C2)C1 | > 20
